Measured values reported in PMC5540273 (PLoS ONE, 2017).
Several values for one entry are separate records, joined by “and”; a condition that tells them apart may be missing. Equal entries are not always repeated. Where two headings read alike, the source gives them in different places.

Tests used:
CDK4-cyclinD3 = conditions: n = 1
CDK4 = conditions: n = 1
CDK5 = conditions: concentration: 1 μM, replicates: in singlicate; n = 1
CDK7 = conditions: concentration: 1 μM, replicates: in singlicate, n = 1
CDK8 = conditions: concentration: 1 μM, replicates: in singlicate, n = 1
CDK9 = conditions: concentration: 1 μM, replicates: in singlicate, n = 1
CDKL1 = conditions: concentration: 1 μM, replicates: in singlicate, n = 1
CDKL2 = conditions: concentration: 1 μM, replicates: in singlicate, n = 1
CDKL3 = conditions: concentration: 1 μM, replicates: in singlicate; n = 1
CDKL5 = conditions: concentration: 1 μM, replicates: in singlicate; n = 1
[1] = concentration: 1 μM, replicates: in singlicate
[2] = concentration: 1 μM, replicates: in singlicate, 1 µM
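Also: KINOMEscan kinase panel screen.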

| SMILES | %Inh (CDK4-cyclinD3; [1]) | %Inh (CDK4; [1]) | %Inh (CDK5) | %Inh (CDK7) | %Inh (CDK8) | %Inh (CDK9) | %Inh (CDKL1) | %Inh (CDKL2) | %Inh (CDKL3) | %Inh (CDKL5) | %Inh (CDK4-cyclinD3; 1 µM) | %Inh (CDK4; 1 µM) | %Inh (CDK4; [2]) | %Inh (CDK7; 1 µM) | %Inh (CDK8; 1 µM) | %Inh (CDK9; 1 µM) | %Inh (CDKL1; 1 µM) | %Inh (CDKL2; 1 µM) | %Inh (CDK4-cyclinD3; [2]) |
| --- | --- | --- | --- | --- | --- | --- | --- | --- | --- | --- | --- | --- | --- | --- | --- | --- | --- | --- | --- |
| O=C(NCCNc1ccnc(Nc2ccc(F)cc2)n1)c1cc2ccccc2s1 [GSK1379874] | 0% | 0% | 0% | 0% | 38% | 0% | 8% | 5% | 0% | 0% | – | – | – | – | – | – | – | – | – |
| Cc1nnc(-c2ccc3ncc(-c4ccc(S(C)=O)cc4)n3c2)o1 (stereo not shown) | 0% | 0% | 0% | 0% | 13% | 0% | 0% | 4% | 2% | 10% | – | – | – | – | – | – | – | – | – |
| O=c1cc(N2CCOCC2)nc2n(Cc3cccc(Cl)c3Cl)c(C3CC3)nn12 [GSK2358994] | – | – | 7% | 5% | 0% | 0% | 20% | 0% | 0% | 0% | 0% | 0% | – | – | – | – | – | – | – |
| O=c1cc(N2CCOCC2)nc2n(Cc3cccc(C(F)(F)F)c3)ccn12 [GSK2297543] | 7% | 12% | 0% | 0% | 16% | 0% | 0% | 20% | 0% | 0% | – | – | – | – | – | – | – | – | – |
| c1ccc(-c2n[nH]cc2-c2ccnc3ccccc23)nc1 [GW271431] | 0% | 0% | 0% | 0% | 5% | 0% | 7% | 5% | 0% | 6% | – | – | – | – | – | – | – | – | – |
| N#Cc1ccc(-c2cc(-c3c[nH]nc3-c3ccccn3)ccn2)cc1 [GW693028] | 2% | 11% | 0% | 0% | 23% | 0% | 8% | 13% | 0% | 0% | – | – | – | – | – | – | – | – | – |
| N#Cc1c(N2CCOCC2)sc(-c2ccn[nH]2)c1-c1ccc(Cl)cc1 | 2% | 29% | 15% | 43% | 0% | 0% | 0% | 0% | 0% | 0% | – | – | – | – | – | – | – | – | – |
| COc1ccc(S(=O)(=O)NC2CCN(c3cc(C)nc(Nc4cccc(C#N)c4)n3)CC2)cc1.O=C(O)C(F)(F)F [GSK1653539] | 0% | 38% | 0% | 0% | 4% | 0% | 15% | 0% | 0% | 0% | – | – | – | – | – | – | – | – | – |
| NCCNS(=O)(=O)c1ccc(-c2ccnc3[nH]ccc23)cc1 [GSK977617] | 0% | – | 0% | – | – | – | – | – | 0% | 0% | – | – | 34% and 27% | 85% and 74% | 20% and 19% | 5% and 26% | 10% and 1% | 0% and 8% | – |
| CN(C(=O)c1ccc(-c2cc(-c3c[nH]nc3-c3ccccn3)ccn2)cc1)C1CCOCC1 [GW810083] | 0% | 15% | 0% | 9% | 45% | 0% | 21% | 0% | 47% | 0% | – | – | – | – | – | – | – | – | – |
| Cc1cn2c(=O)cc(N3CCOCC3)nc2n1Cc1cccc(Cl)c1Cl [GSK2334006] | 0% | 3% | 2% | 0% | 15% | 0% | 0% | 3% | 0% | 2% | – | – | – | – | – | – | – | – | – |
| Cc1ccc(NC(=O)c2ccnc(N3CCN(C)CC3)c2)cc1-c1ccc(C(=O)NCC2CC2)cc1 [GW775604] | 0% | 2% | 0% | 0% | 0% | 0% | 0% | 0% | 5% | 0% | – | – | – | – | – | – | – | – | – |
| O=C(NCCNc1ccnc(Nc2ccc(F)cc2)n1)Nc1ccccc1F [GSK1379880] | 3% | 28% | 0% | 0% | 0% | 0% | 0% | 15% | 0% | 0% | – | – | – | – | – | – | – | – | – |
| Nc1nccc(-c2c(-c3ccc(F)cc3)ncn2C2CCN(CC(F)(F)F)CC2)n1 [SB-236560] | 97.9% | 52% | 0% | 10% | 70% | 0% | 18% | 11% | 0% | 0% | – | – | – | – | – | – | – | – | – |
| COc1cc2c(cc1OC[C@@H](O)CO)ncc1c3ccc(C#N)cc3[nH]c21 | 0% | 4% | 17% | 99.5% | 15% | 0% | 12% | 0% | 8% | 0% | – | – | – | – | – | – | – | – | – |
| COCCNC(=O)c1ccc(-c2cc(C(=O)NC3CC3)cc(F)c2C)cc1 [GW868318] | 0% | 21% | 11% | 25% | 0% | 0% | 19% | 28% | 27% | 26% | – | – | – | – | – | – | – | – | – |
| Cc1nnc(-c2ccc(C)c(-c3ccc(C(=O)Nc4ccc(NS(C)(=O)=O)cc4)cc3)c2)o1 [GW702865] | 0% | 0% | 0% | 0% | 28% | 0% | 5% | 18% | 0% | 0% | – | – | – | – | – | – | – | – | – |

| SMILES | %Inh (CDK4-cyclinD3; [1]) | %Inh (CDK4; [1]) | %Inh (CDK5) | %Inh (CDK7) | %Inh (CDK8) | %Inh (CDK9) | %Inh (CDKL1) | %Inh (CDKL2) | %Inh (CDKL3) | %Inh (CDKL5) | %Inh (CDK4-cyclinD3; 1 µM) | %Inh (CDK4; 1 µM) | %Inh (CDK4; [2]) | %Inh (CDK7; 1 µM) | %Inh (CDK8; 1 µM) | %Inh (CDK9; 1 µM) | %Inh (CDKL1; 1 µM) | %Inh (CDKL2; 1 µM) | %Inh (CDK4-cyclinD3; [2]) |
| --- | --- | --- | --- | --- | --- | --- | --- | --- | --- | --- | --- | --- | --- | --- | --- | --- | --- | --- | --- |
| NS(=O)(=O)CCc1cccc(Nc2nccc(-c3c(-c4cccc(NC(=O)c5c(F)cccc5F)c4)nn4ccccc34)n2)c1 [GSK336735] | 0% | 19% | 0% | 0% | 0% | 0% | 0% | 25% | 0% | 1% | – | – | – | – | – | – | – | – | – |
| CCc1nc(-c2cccc(C)c2)c(-c2ccnc(NCc3ccccc3)c2)s1 | 0% | 0% | 0% | 0% | 0% | 1% | 13% | 0% | 2% | 0% | – | – | – | – | – | – | – | – | – |
| Cc1cccc(Cn2ccn3c(=O)cc(N4CCOCC4)nc23)c1 [GSK2297542] | 0% | 6% | 0% | 0% | 31% | 0% | 20% | 29% | 0% | 0% | – | – | – | – | – | – | – | – | – |
| Cc1cccc(-c2nc(-c3ccc(S(C)(=O)=O)cc3)sc2-c2ccncc2)c1 | 19% | 0% | 12% | 25% | 9% | 0% | 0% | 4% | 0% | 7% | – | – | – | – | – | – | – | – | – |
| CC(C)(CN)c1nc(-c2ccc(Cl)c(O)c2)c(-c2ccncc2)[nH]1.O=C(O)C(F)(F)F [SB-477794] | – | – | 0% | – | – | 0% | – | – | 0% | 0% | – | – | 39% and 51% | 0% and 14% | 59% and 64% | – | 3% and 10% | 14% and 0% | 32% and 0% |
| CN1c2ccc(CNc3ccc(F)cc3)cc2-c2c(cnn2C)S1(=O)=O | 0% | 0% | 0% | 0% | 0% | 0% | 9% | 0% | 0% | 0% | – | – | – | – | – | – | – | – | – |
| COc1ccc(Nc2nccc(N3CCC(NC(=O)Nc4cc(C)ccc4C)C3)n2)cc1 (stereo not shown) [GSK1379741] | 0% | 0% | 0% | 0% | 11% | 0% | 0% | 44% | 0% | 5% | – | – | – | – | – | – | – | – | – |
| COc1cc(Nc2nccc(N3CCC(NC(=O)c4cccc(NC(C)=O)c4)C3)n2)cc(OC)c1OC (stereo not shown) [GSK1379754] | 0% | 12% | 0% | 9% | 33% | 0% | 0% | 22% | 0% | 4% | – | – | – | – | – | – | – | – | – |
| Cc1c(Cn2c(C)nn3c(=O)cc(N4CCOC(C)C4)nc23)cccc1C(F)(F)F (stereo not shown) [GSK2344444] | 0% | 25% | 0% | 0% | 0% | 2% | 0% | 4% | 0% | 0% | – | – | – | – | – | – | – | – | – |
| Cc1cccc(-c2nc(Nc3ccc4ncsc4c3)c3ccccc3n2)n1 [GW867588] | 0% | 7% | 0% | 17% | 43% | 3% | 1% | 0% | 1% | 0% | – | – | – | – | – | – | – | – | – |
| Cl.Oc1cccc(Nc2ccnc3cc(-c4ccncc4)ccc23)c1 [GW494601] | 0% | 37% | 0% | 10% | 36% | 4% | 2% | 2% | 0% | 0% | – | – | – | – | – | – | – | – | – |
| O=C(c1ccc(-c2cc(-c3c[nH]nc3-c3ccccn3)ccn2)cc1)N1CCOCC1 [GW812171] | 0% | 1% | 0% | 17% | 7% | 0% | 25% | 8% | 0% | 0% | – | – | – | – | – | – | – | – | – |
| Cn1cc(-c2ccc3c(c2)CCN3C(=O)Cc2ccccc2Cl)c2c(N)ncnc21 [GSK2608885] | 0% | 22% | 0% | 1% | 7% | 0% | 0% | 17% | 0% | 10% | – | – | – | – | – | – | – | – | – |
| Nc1nc(-c2ccc3c(N)n[nH]c3c2)cc(N2CCCC2)n1 [GSK2227430] | 0% | 0% | 0% | 0% | 0% | 0% | 72% | 0% | 0% | 0% | – | – | – | – | – | – | – | – | – |
| CNc1ncnc2[nH]ncc12 [SKF-18355] | 0% | 17% | 0% | 0% | 0% | 0% | 8% | 30% | 19% | 3% | – | – | – | – | – | – | – | – | – |
| c1ccc(-c2cc(-c3c[nH]nc3-c3ccccn3)ccn2)cc1 [GW576604] | 0% | 49% | 0% | 0% | 13% | 0% | 0% | 0% | 0% | 0% | – | – | – | – | – | – | – | – | – |
| COC(=O)Nc1nc2cc(Oc3ccc(NC(=O)Nc4cc(F)ccc4F)cc3)ccc2[nH]1.Cl [GW701424] | 5% | 0% | 0% | 37% | 42% | 0% | 0% | 36% | 0% | 0% | – | – | – | – | – | – | – | – | – |
